From PubChem BioAssay (NCATS) come the findings set out here.

Experiment [1] concerns the target T1, Hexokinase-4 (Homo sapiens) + Glucokinase regulatory protein (Homo sapiens) (UniProt P35557+Q14397). As to the kind of experiment: qHTS assay for inhibitors of recombinant human GCK-GKRP interaction: HTRF assay (AID 743207).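 Further: 0% = DMSO with GCK present and -100% = DMSO wells lacking GCK.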 The essentials: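 HTRF read-out (ex 320 nm; 615/665 nm emission) after 60 min RT equilibration of 5 nM GST-GCK, 5 nM FLAG-GKRP, 2 uM S6P, compound and anti-FLAG/anti-GST detection antibodies; signal normalized between DMSO wells with and without GCK.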

A short description of experiment [2]: qHTS Assay for Identifying Gametocytocidal Compounds (AID 743244).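 Further: on the % scale 0 is the no-effect control and ±100 the full control effect; actives lower the fluorescent signal which means gametocytes are killed.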 The conditions noted are these: P. falciparum 3D7 stage III-V gametocytes, alamarBlue, 72 h; max response: stronger effect = lower value. The essentials:
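Compounds are pinned into medium, gametocytes (stage III–V, 3D7, 20,000 cells/well) added, and plates held 72 h at 37 °C in 5% CO2. AlamarBlue follows for 24 h before fluorescence reading.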

The nature of experiment [3]: qHTS assay for cell viability of HEK293 cells (AID 743288). Further: nearly all actives have a fitted effect of over 50% in size. Further: potency means the concentration at half of the fitted maximal effect. On max response: on the % scale 0 is the no-effect control and ±100 the full control effect. The conditions noted are these: ATP luminescence (CellTiter-Glo), 18 h; max response: stronger effect = lower value. The essentials: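 Environmental chemicals tested in qHTS format against parental HEK293 cells; 18 h treatment, 37 C; read-out ATP luminescence (CellTiter-Glo), 30 min RT development.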
The nature of experiment [4]: qHTS assay for cell viability of the p53RE-bla HCT-116 cell line (AID 743292). Further: on the % scale 0 is the no-effect control and ±100 the full control effect; nearly all actives have a fitted effect of over 55% in size. The essentials: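 ATP-based luminescent viability (CellTiter-Glo, 30 min RT) after 16 h compound treatment at 37 C of p53RE-bla HCT-116 cells, seeded at 4,000 cells/well and rested 5 h before dosing.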
Experiment [5] is described as follows: qHTS profiling of the MIPE4 collection as inhibitors of Plasmodium falciparum (3D7) proliferation (AID 743344; call rule not given here;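 further: scaled between DMSO vehicle wells and 0.29 µM artemisinin as full inhibition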). To be noted: P. falciparum 3D7 in erythrocytes, SYBR Green DNA fluorescence, 72 h; at 28.5 µM (top of the series) unless noted. The gist of the method: (§1)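 Erythrocytes infected with P. falciparum (0.3% parasitemia, 2.5% hematocrit) incubated with compounds 72 h at 37 C, 5% CO2. Lysis with saponin/Triton buffer containing SYBR Green I, overnight at room temperature in the dark; DNA fluorescence (485/535 nm) normalised to 0.29 uM artemisinin and DMSO.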

Experiment [6] can be described thus: qHTS profiling of the MIPE4 collection as inhibitors of Plasmodium falciparum (DD2) proliferation (AID 743345; call rule not given here). The conditions noted are these: P. falciparum Dd2 in erythrocytes, SYBR Green DNA, 72 h; at 28.5 µM (top of the series) unless noted. The essentials:
as §1

The nature of experiment [7]: qHTS profiling of the MIPE4 collection as inhibitors of Plasmodium falciparum (DD2) proliferation (Rep 2) (AID 743346; call rule not given here). The conditions noted are these: P. falciparum Dd2 in erythrocytes, SYBR Green DNA, 72 h; at 28.5 µM (top of the series) unless noted. The essentials:
as §1

The nature of experiment [8]: qHTS profiling of the MIPE4 collection as inhibitors of Plasmodium falciparum (HB3) proliferation (AID 743347; call rule not given here;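 further: plate controls were DMSO vehicle wells for no effect and artemisinin wells for full effect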). To be noted: P. falciparum HB3 in erythrocytes, SYBR Green DNA, 72 h; at 28.5 µM (top of the series) unless noted. The essentials: as §1
Experiment [9] is described as follows: High-throughput drug toxicity screening in the BPDCN cell line Gen2.2 (AID 1224824; call rule not given here;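 further: cells exposed to compounds for 48 h before reading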). The conditions noted are these: Gen2.2 BPDCN cells; at 45.8 µM (top of the series) unless noted. The essentials: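 CellTiter-Glo luminescence after 48 h compound exposure of Gen2.2 cells; percent activity set with DMSO as 100% and bortezomib (9.2 uM final) as 0%. Cells seeded at 500 per well, RPMI + 10% FBS, 37 °C.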

A short description of experiment [10]: High-throughput drug toxicity screening in the BPDCN cell line Cal-1 (AID 1224825; call rule not given here). To be noted: Cal-1 BPDCN cell viability, qHTS; at 45.8 µM (top of the series) unless noted. The gist of the method:
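Exponentially growing Cal-1 cells, 500 per well in phenol red-free RPMI with 10% FBS, were exposed to compounds for 48 h at 37 °C, 5% CO2. Viability was read by CellTiter-Glo luminescence and normalised to DMSO (100%) and 9.2 uM bortezomib (0%).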

The nature of experiment [11]: qHTS assay for measurement of the activity of small molecule inhibitors on Zika virus induced Caspase-3 activity in human iPSC derived neural progenitor cells (hNPCs) (AID 1224857). Further: nearly all actives have a fitted effect of over 65% in size. Further: potency means the concentration at half of the fitted maximal effect. The essentials:
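Pretreat hNPCs with compound 1 h; infect ZIKV 2 FFU/cell; 6 h 37 C, 5% CO2; Caspase-Glo 3/7, 30 min RT; luminescence; normalize to no-virus and virus-only wells.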

The nature of experiment [12]: qHTS Screen of the MIPE 4.0 Collection Against Ewings Sarcoma (TC71) (AID 1259253). Further: nearly all actives have a fitted effect of over 40% in size. Further: potency means the concentration at half of the fitted maximal effect. The gist of the method: (§2)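 Compound titrations go onto adherent log-phase cells 4 h after seeding, incubate 48 h at 37C, then CellTiter-Glo luminescence reports viability relative to DMSO and cell-free controls.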
A short description of experiment [13]: qHTS Screen of the MIPE 4.0 Collection Against Ewings Sarcoma (EW8) (AID 1259255). Further: nearly all actives have a fitted effect of over 35% in size. Further: potency means the concentration at half of the fitted maximal effect.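 On viability: 100% = DMSO-treated cells and 0% = medium-only wells without cells.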 The essentials: as §2
Experiment [14] is described as follows: qHTS Screen of the MIPE 4.0 Collection Against Ewings Sarcoma (TC32) (AID 1259256). Further: nearly all actives have a fitted effect of over 45% in size. Further: potency means the concentration at half of the fitted maximal effect. The gist of the method:
as §2

Experiment [15] deals with T1, Hexokinase-4 (Homo sapiens) + Glucokinase regulatory protein (Homo sapiens). As to the kind of experiment: qHTS assay for inhibitors of recombinant human GCK-GKRP interaction: ADP-Glo assay (AID 743206).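 Further: plate controls were DMSO plus enzyme for no effect and no enzyme for full effect.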 The gist of the method:
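GST-GCK and FLAG-GKRP (15 nM each in the dispensed mix, with 2 uM S6P) react with 0.4 mM ATP and 5 mM glucose (final) in Hepes pH 7.6 for 60 min at room temperature. ADP is measured by ADP-Glo luminescence.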

The nature of experiment [16]: qHTS Screen of the MIPE 4.0 Collection Against Ewings Sarcoma (RDES) (AID 1259252). Further: nearly all actives have a fitted effect of over 35% in size. Further: potency means the concentration at half of the fitted maximal effect. The gist of the method: as §2
Experiment [17] in a line: qHTS assay for measurement of the activity of small molecule inhibitors on Zika virus induced Caspase-3 activity in human astrocytoma cells (AID 1224859).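 Further: plate controls were ZIKV-infected untreated cells for no effect and uninfected cells for full effect.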 The gist of the method:
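Human SNB-19 astrocytoma cells in RPMI 1640 with 10% FBS receive compound one hour ahead of Zika virus at 2 FFU/cell. After 6 h infection, caspase-3/7 activity is detected by Caspase-Glo luminescence.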

Values joined by “and” are separate entries in the source; they are usually repeats but may differ in a detail not shown here. Equal values may be shown once. Results filed as inconclusive are left out. Where a structure was tested more than once in an assay, its records may differ in their call. Active and inactive are the calls of the source. Unless noted, the call rests on the fitted dose curve; in most records, active means well fitted curve in the direction sought with a large enough effect; inconclusive means small, poorly fitted or top-dose-only effect, or another doubt; inactive means no such curve, though single readings can be large; an effect the other way counts as inactive or inconclusive.

T1 sequence (P35557 whole entry, looked up): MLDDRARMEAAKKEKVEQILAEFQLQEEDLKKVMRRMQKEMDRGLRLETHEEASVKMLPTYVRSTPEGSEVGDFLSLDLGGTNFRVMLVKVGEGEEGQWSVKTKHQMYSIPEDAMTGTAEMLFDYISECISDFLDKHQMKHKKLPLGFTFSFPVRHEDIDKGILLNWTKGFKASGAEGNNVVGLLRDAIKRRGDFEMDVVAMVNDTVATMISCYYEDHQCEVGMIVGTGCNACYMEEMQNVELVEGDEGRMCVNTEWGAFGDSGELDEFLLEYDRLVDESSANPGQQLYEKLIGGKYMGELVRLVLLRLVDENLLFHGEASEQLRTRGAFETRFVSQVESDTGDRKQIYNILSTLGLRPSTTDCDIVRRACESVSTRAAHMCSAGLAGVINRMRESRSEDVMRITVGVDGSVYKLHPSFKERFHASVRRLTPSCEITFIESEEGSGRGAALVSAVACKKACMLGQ
T1 sequence (Q14397 whole entry, looked up): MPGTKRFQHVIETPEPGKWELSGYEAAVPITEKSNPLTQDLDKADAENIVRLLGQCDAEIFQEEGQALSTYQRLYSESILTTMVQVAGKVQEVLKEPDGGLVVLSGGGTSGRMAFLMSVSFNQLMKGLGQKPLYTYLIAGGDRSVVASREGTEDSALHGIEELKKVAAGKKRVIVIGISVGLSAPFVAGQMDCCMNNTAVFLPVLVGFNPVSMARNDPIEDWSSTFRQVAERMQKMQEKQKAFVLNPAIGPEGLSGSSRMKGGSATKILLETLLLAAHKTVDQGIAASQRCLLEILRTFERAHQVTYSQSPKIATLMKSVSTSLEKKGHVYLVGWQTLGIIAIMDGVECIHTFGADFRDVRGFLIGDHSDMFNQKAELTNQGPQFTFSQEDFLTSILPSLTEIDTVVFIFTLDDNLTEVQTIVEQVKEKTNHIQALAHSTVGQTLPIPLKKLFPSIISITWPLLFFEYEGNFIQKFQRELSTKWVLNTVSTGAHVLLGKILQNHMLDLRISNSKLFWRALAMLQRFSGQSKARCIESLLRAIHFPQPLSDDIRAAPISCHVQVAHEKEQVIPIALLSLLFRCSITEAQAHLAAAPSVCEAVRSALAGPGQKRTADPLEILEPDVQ

In the case of `CC(C)NCC(O)c1ccc(O)c(O)c1` (configuration not stated), the Potency result in [1], in [4] and in experiment [11] was “inactive” each time. Besides, the max response in experiment [2] was -2.95% (inactive); in experiment [3] it was 0.858% (inactive) and -11.4% (inactive). Further, the parasite growth, % of DMSO control in experiment [5] worked out at 10.6%. Besides, in experiment [6], the parasite growth remaining, % of DMSO control (lower = more inhibition) amounted to 91.4%. For the same compound, the parasite growth, % of control (lower = inhibition) in experiment [7] came out at 9.11%. In addition, in experiment [8], the growth, % of control worked out at 9.05%. Moreover, in [9], the cell viability, % of control (lower = more cytotoxic) is 46.4%. Further, in [10], the viability (% of control) was determined as 16%. In addition, the Potency is 5.9 µM (active) in experiment [12] and 20.9 µM (active) in [13].

As for `O=C1Cc2cc(CCN3CCN(c4nsc5ccccc45)CC3)c(Cl)cc2N1`, the Potency result in experiment [1] and in experiment [11] was “inactive” each time. Moreover, the max response in [2] was -0.117% (inactive) and 9.6% (inactive). In experiment [5], this compound came in with a parasite growth, % of DMSO control of 14.8%. The parasite growth remaining, % of DMSO control (lower = more inhibition) in experiment [6] came out at 21.2%. Moreover, in [7], the parasite growth, % of control (lower = inhibition) was 20.5%. In addition, the growth, % of control in experiment [8] stood at 9.47%. Moreover, in experiment [9], the cell viability, % of control (lower = more cytotoxic) amounted to 199%. Also, the viability (% of control) in experiment [10] stood at 94.5%. In addition, the Potency in [12], in experiment [13] and in experiment [14] was 23.5 µM (active) each time.

On to `Nc1ccn([C@H]2CC[C@@H](CO)O2)c(=O)n1`, for which the Potency entry in experiment [15], in [1], in experiment [4], in [11], in [16] and in [12] was “inactive” each time. Moreover, the Potency entry in experiment [13] and in experiment [14] was “inactive” each time. Further, the max response was -9.19% (inactive) and 7.53% (inactive) in experiment [2]; 3.55% (inactive) and 2.55% (inactive) in experiment [3]. In experiment [5], the parasite growth, % of DMSO control was found to be 114%. Besides, in [6], the parasite growth remaining, % of DMSO control (lower = more inhibition) is 115%. Besides, the parasite growth, % of control (lower = inhibition) in [7] was 74.1%. Also, in experiment [8], the growth, % of control worked out at 176%. Besides, the cell viability, % of control (lower = more cytotoxic) in experiment [9] worked out at 251%. Further, the viability (% of control) in [10] worked out at 102%.

As to `CC(CCc1ccc(O)cc1)NCCc1ccc(O)c(O)c1` (configuration not stated), the Potency result in [15], in experiment [1] and in [11] was “inactive” each time. In addition, the max response in experiment [2] was 27.1% (inactive). In experiment [5], this compound came in with a parasite growth, % of DMSO control of 52.3%. The parasite growth remaining, % of DMSO control (lower = more inhibition) in experiment [6] came out at 64.4%. In [7], the parasite growth, % of control (lower = inhibition) is 62.7%. In experiment [8], this compound yielded a growth, % of control of 92.8%. The cell viability, % of control (lower = more cytotoxic) in [9] worked out at 5%. In [10], the viability (% of control) amounted to 9.22%. In addition, the Potency in [12] and in experiment [13] was 23.5 µM (active) throughout.

As for `COc1cc2nc(N(C)CCCNC(=O)C3CCCO3)nc(N)c2cc1OC` (configuration not stated), the Potency result in experiment [1], in experiment [11], in [17], in [16], in [12] and in experiment [13] was “inactive” throughout. The Potency result in [14] was “inactive”. For the same compound, in experiment [2], the max response was 19.8% (inactive) and 12.7% (inactive). In addition, the parasite growth, % of DMSO control in [5] stood at 64%. The parasite growth remaining, % of DMSO control (lower = more inhibition) in [6] was 88.3%. Moreover, the parasite growth, % of control (lower = inhibition) in [7] turned out to be 63%. In [8], this compound showed a growth, % of control of 67.3%. Besides, the viability (% of control) in [10] came out at 115%.

Take `NC(CO)C(=O)NNCc1ccc(O)c(O)c1O` (configuration not stated): the Potency result in [1] and in [17] was “inactive” in each case. Moreover, the max response in experiment [2] was 0.751% (inactive). In [5], the parasite growth, % of DMSO control came out at 84.1%. The parasite growth remaining, % of DMSO control (lower = more inhibition) in [6] was 125%. The parasite growth, % of control (lower = inhibition) in [7] stood at 89.1%. In addition, the growth, % of control in experiment [8] is 99.5%. The cell viability, % of control (lower = more cytotoxic) in experiment [9] was found to be 86.9%. Further, in experiment [10], the viability (% of control) came to 79.5%. Also, the Potency result is “inactive and 7.43 µM (active)” in experiment [11]; 26.4 µM (active) in experiment [14].

Regarding `NCCc1cnc[nH]1`, the Potency entry in experiment [1], in experiment [11], in [13] and in experiment [14] was “inactive” in each case. For the same compound, the max response in experiment [2] is 8.45% (inactive) and 33% (inactive). Besides, in experiment [5], the parasite growth, % of DMSO control is 95.8%. For the same compound, in experiment [6], the parasite growth remaining, % of DMSO control (lower = more inhibition) turned out to be 101%. Besides, the parasite growth, % of control (lower = inhibition) in experiment [7] was determined as 109%. The compound further came in with a growth, % of control in experiment [8] of 108%. Besides, in experiment [9], the cell viability, % of control (lower = more cytotoxic) was found to be 166%. Besides, the viability (% of control) in [10] amounted to 99.6%. Besides, the Potency in experiment [16] was 5.9 µM (active).

Consider `CC(COc1ccccc1)N(CCCl)Cc1ccccc1` (configuration not stated), for which the Potency result in experiment [1], in [4], in [11], in experiment [16], in experiment [12] and in experiment [13] was “inactive” throughout. In addition, the Potency entry in experiment [14] is “inactive”. In addition, the Potency in experiment [3] is 35.5 µM (active). In [5], this compound registered a parasite growth, % of DMSO control of 90.3%. In experiment [6], the parasite growth remaining, % of DMSO control (lower = more inhibition) amounted to 26.2%. The parasite growth, % of control (lower = inhibition) in [7] came out at 27%. In experiment [9], the cell viability, % of control (lower = more cytotoxic) is 82.3%. The viability (% of control) in experiment [10] was determined as 45%.
